{"source": "the supplement of paper PMC7184167", "note": "Counter-ions that a name gives are not always drawn."}
{"tested_on": "replication-induced senescent mouse newborn dermal fibroblasts (NBF)", "assay": "relative cell viability of senescent cells (fraction); higher = less killing of senescent cells", "settings": "1 µM; 3 days", "protocol": "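Replication-induced senescent newborn mouse skin fibroblasts (NBFs) in 24-well plates were treated with a Selleck FDA-approved drug library at 1 µM for 3 days.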"}
{"smiles": "CO[C@H]1/C=C/O[C@@]2(C)Oc3c(C)c(O)c4c(O)c(c(/C=N/N5CCN(C)CC5)c(O)c4c3C2=O)NC(=O)/C(C)=C\\C=C\\[C@H](C)[C@H](O)[C@@H](C)[C@@H](O)[C@@H](C)[C@H](OC(C)=O)[C@@H]1C", "note": "[Rifampin]", "relative cell viability": 1.11}
{"smiles": "C[C@]12CC[C@@H]3c4ccc(O)cc4C[C@@H](CCCCCCCCC[S+]([O-])CCCC(F)(F)C(F)(F)F)[C@H]3[C@@H]1CC[C@@H]2O", "note": "(stereo not given in full) [Fulvestrant]", "relative cell viability": 0.971}
{"smiles": "CC(C)[N+]1(C)[C@@H]2CC[C@H]1C[C@@H](OC(=O)C(CO)c1ccccc1)C2", "note": "(stereo not given in full) [Ipratropium Bromide]", "relative cell viability": 0.902}
{"smiles": "COc1ccc(-c2nc3cc(C4=NNC(=O)CC4C)ccc3[nH]2)cc1", "note": "(stereo not given) [Pimobendan]", "relative cell viability": 0.639}
{"smiles": "Cc1ccccc1N1C(=O)c2cc(S(N)(=O)=O)c(Cl)cc2NC1C", "note": "(stereo not given) [Metolazone]", "relative cell viability": 0.962}
{"smiles": "CCCCC(=O)N(Cc1ccc(-c2ccccc2-c2nnn[nH]2)cc1)[C@H](C(=O)O)C(C)C", "note": "[Valsartan]", "relative cell viability": 0.897}
{"smiles": "COc1cc(Nc2c(C#N)cnc3cc(OCCCN4CCN(C)CC4)c(OC)cc23)c(Cl)cc1Cl", "note": "[Bosutinib (SKI-606)]", "relative cell viability": 0.0801}
{"smiles": "C#Cc1cccc(Nc2ncnc3cc(OCCOC)c(OCCOC)cc23)c1", "note": "[Erlotinib HCl (OSI-744)]", "relative cell viability": 0.672}
{"smiles": "CCCCC(=O)O[C@]1(C(=O)CO)[C@@H](C)C[C@H]2[C@@H]3CCC4=CC(=O)C=C[C@]4(C)[C@@]3(F)[C@@H](O)C[C@@]21C", "note": "[Betamethasone Valerate]", "relative cell viability": 1.15}
{"smiles": "CNC(=O)c1ccc2cc([C@@]3(O)CCn4cncc43)ccc2c1", "note": "[TAK-700 (Orteronel)]", "relative cell viability": 0.282}
